# Measurements reported in PubChem BioAssay (Tox21).
# Results filed as inconclusive are left out. Entries that show only a call come without a potency. Unmarked numbers belong to inactive results. Activity calls are given as the source filed them. Calls come from the whole dose curve; as a rule, active = well fitted curve in the direction sought with a large enough effect in the repeat runs; inconclusive = weak or mixed curves; inactive = no such curve, though single readings can be large; an effect the other way counts as inactive or inconclusive.
# How the values were obtained:
# [1] = qHTS assay to identify small molecule antagonists of the estrogen related receptor (ERR) signaling pathway from Tox21 library - cell viability counter screen (AID 1224834); note: nearly all actives have a fitted effect of over 30% in size
# Summary of the method: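 ERR reporter cells, 2,000 per well, rested 6 h, then exposed to compound in DMSO for 17.5 hours at 37 C. Viability read as fluorescence after 30 min with CellTiter-Fluor.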
# [2] = molecular target: Luciferin 4-monooxygenase (Photinus pyralis) (UniProt P08659); test: qHTS assay to identify small molecule inhibitors of firefly luciferase (AID 1224835); note: nearly all actives have a fitted effect of over 25% in size; for activity change, negative = inhibition: series mostly up to about 120 µM
# Summary of the method: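 Inhibition of purified Photinus luciferase is measured by luminescence. Substrate levels (D-luciferin, ATP) sit at their KM values. Each compound is tested in a concentration series.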
# [3] = qHTS assay to identify small molecule agonists of the constitutive androstane receptor (CAR) signaling pathway - cell viability counter screen (AID 1224836); note: nearly all actives have a fitted effect of over 45% in size; for viability change, negative = cytotoxic: series mostly up to about 92 µM
# Summary of the method: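 Double-stable HepG2 hepatoma cells (hCAR plus CYP2B6-2.2kb) are treated for 23 h at 37 C with test compounds in 15-point concentration series. PK11195 at 0.75 uM final is co-added. Cell viability is quantified by CellTiter-Fluor.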
# [4] = qHTS assay to identify small molecule antagonists of the constitutive androstane receptor (CAR) signaling pathway - cell viability counter screen (AID 1224837); note: nearly all actives have a fitted effect of over 45% in size; for activity change, negative = cytotoxicity: series mostly up to about 92 µM
# Summary of the method: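 HepG2 cells stably carrying hCAR and CYP2B6-2.2kb reporter, stimulated with 50 nM CITCO and compounds at 15 concentrations for 23 h at 37 C. Viability measured by CellTiter-Fluor fluorescence.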
# Potency is the fitted concentration of half-maximal effect.
# Chain of Luciferin 4-monooxygenase (Photinus pyralis) (P08659 whole entry, looked up): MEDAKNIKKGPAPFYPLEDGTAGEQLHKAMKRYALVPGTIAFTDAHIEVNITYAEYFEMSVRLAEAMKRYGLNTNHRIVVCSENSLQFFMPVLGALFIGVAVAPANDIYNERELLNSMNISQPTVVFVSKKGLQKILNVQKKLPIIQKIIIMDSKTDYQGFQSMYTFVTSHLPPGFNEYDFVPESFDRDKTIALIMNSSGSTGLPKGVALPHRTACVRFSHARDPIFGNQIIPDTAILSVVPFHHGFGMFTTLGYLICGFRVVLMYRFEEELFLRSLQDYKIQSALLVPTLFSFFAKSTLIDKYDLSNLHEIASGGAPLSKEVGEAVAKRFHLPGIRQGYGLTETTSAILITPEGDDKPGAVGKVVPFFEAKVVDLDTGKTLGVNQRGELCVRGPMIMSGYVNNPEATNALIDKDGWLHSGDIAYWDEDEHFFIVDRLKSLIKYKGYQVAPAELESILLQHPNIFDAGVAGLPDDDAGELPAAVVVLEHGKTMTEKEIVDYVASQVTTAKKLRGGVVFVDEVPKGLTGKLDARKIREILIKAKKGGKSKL
Compound,Potency [1],Potency [2],Potency [3],Potency [4],"viability change, negative = cytotoxic [1]","activity change, negative = inhibition [2]","viability change, negative = cytotoxic [3]","activity change, negative = cytotoxicity [4]"
Oc1ccc2c(c1)CCC2,inactive,inactive,inactive,inactive,,,,
COc1c(Br)cc(Br)c(C)c1Br,inactive,inactive,inactive,inactive,,,,
[Cl][Eu]([Cl])[Cl],inactive,31.7 µM (active),inactive,inactive,,,,
CC(C=O)c1ccccc1 (stereo unspecified),inactive,inactive,inactive,inactive,,,,
Brc1cc(Br)cc(Br)c1,inactive,inactive,inactive,inactive,,,,
O=c1cc[nH]cc1,inactive,inactive,inactive,inactive,,,,
N#CCCOCCC#N,inactive,inactive,inactive,inactive,,,,
Cc1c[nH]c(=O)[nH]c1=O,inactive,inactive,inactive,inactive,,,,
CCc1c(C)cc(N)c(CC)c1N,inactive,inactive,inactive,inactive,,,,
N#Cc1ccc(C/C(=N/NC(=O)Nc2ccc(OC(F)(F)F)cc2)c2cccc(C(F)(F)F)c2)cc1,inactive,inactive,inactive,inactive,,,,
COc1cc(C(C)C)ccc1C,,,,,2.54% [at 19 µM],1.91% [at 23.6 µM],2.67% [at 19 µM],1.68% [at 19 µM]
SC1CCCCC1,inactive,inactive,inactive,inactive,,,,
CCN(CC)c1ccc2c(c1)Oc1cc(N(CC)CC)ccc1C21OC(=O)c2ccccc21,6.68 µM (active),13.8 µM (active),8.41 µM (active),4.73 µM (active),,,,
CC/C(=C(/c1ccc(O)cc1)c1ccc(OCCN(C)C)cc1)c1ccccc1,32 µM (active),inactive,40.3 µM (active),32 µM (active),,,,
O=[N+]([O-])c1ccc(O)c2ncccc12,11.9 µM (active),inactive,inactive,inactive,,,,
CCOC=C(C(=O)OCC)C(=O)OCC,inactive,inactive,inactive,inactive,,,,
O=C1CCC(=O)N1,inactive,inactive,inactive,inactive,,,,

Compound,Potency [1],Potency [2],Potency [3],Potency [4],"viability change, negative = cytotoxic [1]","activity change, negative = inhibition [2]","viability change, negative = cytotoxic [3]","activity change, negative = cytotoxicity [4]"
[Cl][Sc]([Cl])[Cl],inactive,28.3 µM (active),inactive,inactive,,,,
NC(=O)c1ccccc1Cl,inactive,inactive,inactive,inactive,,,,
Cc1cc(Br)ccc1NC(=O)CCl,19.3 µM (active),inactive,48.6 µM (active),54.5 µM (active),,,,
O=C1CCCCCCCCCCCCCC1,inactive,inactive,inactive,inactive,,,,
CCCCCc1ccc(O)cc1,inactive,56.4 µM (active),inactive,inactive,,,,
CCOC(=O)OC(=O)OCC,inactive,inactive,inactive,inactive,,,,
CC/C=C(\C)C=O,inactive,inactive,inactive,inactive,,,,
CCCCCCCCCCCCS(=O)(=O)Cl,,,,,-1.38% [at 19 µM],-13.9% [at 23.6 µM],14.3% [at 19 µM],-7.2% [at 19 µM]
COC(=O)c1ccc([N+](=O)[O-])cc1,inactive,inactive,inactive,inactive,,,,
O=C1CCC/C=C\CCCCCCCCCC1,inactive,inactive,inactive,inactive,,,,
CCCCCN=C(N)N/N=C/c1c[nH]c2ccc(OC)cc12,26.6 µM (active),inactive,21.1 µM (active),18.8 µM (active),,,,
CCn1c2ccccc2c2ccccc21,inactive,inactive,inactive,inactive,,,,
CCC1(C)C(=O)N(Cl)C(=O)N1Cl (stereo unspecified),inactive,inactive,inactive,inactive,,,,
CC(=O)CC(N)=O,inactive,inactive,inactive,inactive,,,,
CCN(CCC#N)c1ccc(N=Nc2ccc([N+](=O)[O-])cc2)cc1,inactive,inactive,inactive,inactive,,,,
C/C(=N\[Si](C)(C)C)O[Si](C)(C)C,inactive,inactive,inactive,inactive,,,,
C=Cc1ccc(O)c(OC)c1,inactive,inactive,inactive,inactive,,,,
